PubChem BioAssay (NCATS)
Results filed as inconclusive are left out. Active and inactive are the calls of the source. The call rests on the fitted dose curve; in most records, active means well fitted curve in the direction sought with a large enough effect; inconclusive means small, poorly fitted or top-dose-only effect, or another doubt; inactive means no such curve, though single readings can be large; an effect the other way counts as inactive or inconclusive.

Legend:
[1] = qHTS of pediatric cancer cell lines to identify multiple opportunities for drug repurposing: Primary screen for Rh18 cells (AID 1347102); further: nearly all actives have a fitted effect of over 65% in size
How it was run: (§1)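 Cells (500-1,000/well) rested 5 h, then received compounds for 48 h; metabolically active cells were measured by CellTiter-Glo luminescence. Final concentrations spanned up to 46 µM (MIPE, 11-point) or 0.59 nM-46 µM (NPC, 8-point) in primary screens, 11-point in follow-ups.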

[2] = qHTS of pediatric cancer cell lines to identify multiple opportunities for drug repurposing: Primary screen for OHS-50 cells (AID 1347103); further: nearly all actives have a fitted effect of over 40% in size
How it was run: as §1

[3] = qHTS of pediatric cancer cell lines to identify multiple opportunities for drug repurposing: Primary screen for MG 63 (6-TG R) cells (AID 1347105); further: nearly all actives have a fitted effect of over 50% in size
How it was run: (§2)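 Following a 5-hour attachment period, cells at 500-1,000/well received compounds and were cultured for 48 hours. CellTiter-Glo was added and luminescence read to estimate viable, metabolically active cells.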

[4] = qHTS of pediatric cancer cell lines to identify multiple opportunities for drug repurposing: Primary screen for control Hh wild type fibroblast cells (AID 1347106); further: nearly all actives have a fitted effect of over 55% in size
How it was run: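 Viability after 48 h compound treatment at 37C, 500-1,000 cells/well, read as ATP luminescence with CellTiter-Glo. Primary screens used 11-point (MIPE, 0.78 nM-46 µM) or 8-point (NPC, 0.59 nM-46 µM) final concentrations; follow-up screens used 11-point dilutions.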

[5] = qHTS of pediatric cancer cell lines to identify multiple opportunities for drug repurposing: Primary screen for RD cells (AID 1347104); further: nearly all actives have a fitted effect of over 55% in size
How it was run: as §2

[6] = qHTS of pediatric cancer cell lines to identify multiple opportunities for drug repurposing: Primary screen for Rh30 cells (AID 1347107); further: nearly all actives have a fitted effect of over 75% in size
How it was run: as §1

[7] = qHTS of pediatric cancer cell lines to identify multiple opportunities for drug repurposing: Primary screen for Rh41 cells (AID 1347108); further: nearly all actives have a fitted effect of over 70% in size
How it was run: as §2

[8] = qHTS of pediatric cancer cell lines to identify multiple opportunities for drug repurposing: Primary screen for BT-12 cells (AID 1347101); further: nearly all actives have a fitted effect of over 25% in size
How it was run: as §1

[9] = qHTS of pediatric cancer cell lines to identify multiple opportunities for drug repurposing: Confirmatory screen for NB1643 cells (AID 1347109); further: nearly all actives have a fitted effect of over 45% in size
How it was run: as §1

Measured: Potency
Potency means the concentration at half of the fitted maximal effect.

Cc1ccc(/C=N/NC(=O)c2ccccc2Oc2ccccc2)o1
inactive: [1] | [3] | [4]
active: [2] 21.7 µM

COc1ccc2cc(-c3nc(-c4ccc(S(C)=O)cc4)[nH]c3-c3ccncc3)ccc2c1 (stereo unspecified)
inactive: [1] | [2] | [5] | [3] | [4] | [6] | [7]

CC(C)(C)NC(=O)Nc1cccc(Nc2ncc(F)c(NC(C)(C)CO)n2)c1
inactive: [1] | [2] | [5] | [3] | [6]

CC=CCC=CCCC(=O)[C@H]1O[C@@H]1C(N)=O
inactive: [8] | [1] | [2] | [5] | [3] | [4] | [6] | [7]

O=C(NCc1ccncc1)C12C[C@H]3C[C@@H](C1)CC(c1ccc(Cl)cc1)(C3)C2
active: [2] 19.3 µM | [5] 10.5 µM | [7] 23.5 µM
inactive: [1] | [4]

O=C1Nc2ccc(Cl)cc2C(C#CC2CC2)(C(F)(F)F)O1 (stereo unspecified)
active: [2] 21.7 µM | [5] 41.8 µM
inactive: [1] | [6]

O=C(O)c1ccc(-c2c[nH]c3ncc(-c4ccccc4)cc23)cc1C1CCCC1
inactive: [8] | [1] | [4] | [6] | [7] | [9]

CC1=C(/C=C/C(C)=C/C=C/C(C)=C/C(=O)Nc2ccc(O)cc2)C(C)(C)CCC1
active: [8] 7.77 µM | [2] 15.5 µM | [5] 26.6 µM | [7] 9.44 µM
inactive: [4]

NC(=O)c1cccc2[nH]c(-c3ccc([C@H]4CCCN4)cc3F)nc12
inactive: [8] | [1] | [5] | [4] | [6] | [7]

O=c1cc(-c2ccccc2)oc2cc(O)cc(O)c12
inactive: [1] | [2] | [5] | [3] | [6]

Nc1ncnc2c1nc(Cl)n2[C@@H]1O[C@H](CO)[C@@H](O)[C@@H]1O
inactive: [8]
active: [2] 15.3 µM | [5] 29.6 µM | [3] 29.6 µM | [4] 23.5 µM

N#C[C@H]1C[C@H]2C[C@@H]2N1C(=O)[C@@H](N)C12CC3CC(CC(O)(C3)C1)C2
inactive: [8] | [1] | [2] | [5] | [7]

C=CCc1ccc(O)c(-c2ccc(O)c(CC=C)c2)c1
active: [2] 24.3 µM | [3] 18.7 µM
inactive: [1]

c1ccc2c(-c3cnn4cc(-c5ccc(N6CCNCC6)cc5)cnc34)ccnc2c1
active: [8] 27.3 µM | [6] 18.7 µM

CCN(CC)CCOc1ccc(C(=C(Cl)c2ccccc2)c2ccccc2)cc1
inactive: [8] | [1] | [3] | [6] | [7]

CC1(C)CCC2=C(O1)c1ccccc1C(=O)C2=O
active: [8] 30.6 µM | [5] 33.2 µM | [6] 23.5 µM | [7] 18.7 µM | [9] 23.3 µM
inactive: [4]

CC(=O)Nc1ccc([C@H](C)C(=O)Nc2ncc(C(C)C)s2)cc1
inactive: [6]
active: [8] 1.22 µM | [1] 7.43 µM | [2] 3.85 µM | [5] 4.18 µM | [3] 1.87 µM | [7] 7.43 µM

CC=CC[C@@H](C)C(=O)[C@H]1C(=O)N[C@@H](C(C)C)C(=O)N(C)CC(=O)N(C)[C@@H](CC(C)C)C(=O)N[C@@H](C(C)C)C(=O)N(C)[C@@H](CC(C)C)C(=O)N[C@@H](C)C(=O)N[C@H](C)C(=O)N(C)[C@@H](CC(C)C)C(=O)N(C)[C@@H](CC(C)C)C(=O)N(C)[C@@H](C(C)C)C(=O)N1C
active: [2] 24.3 µM
inactive: [1] | [5] | [3] | [4] | [6]

NC(=O)c1ccc2nc(-c3ccc(Oc4ccc(Cl)cc4)cc3)[nH]c2c1
active: [8] 2.43 µM
inactive: [1] | [3] | [4] | [6] | [7]

COc1cc(NC(=O)c2ccc(-c3ccc(Cl)cc3)o2)cc(OC)c1
inactive: [8] | [1] | [2]
active: [3] 7.43 µM | [4] 10.5 µM | [6] 7.43 µM | [7] 7.43 µM

O=C1NC(=O)C(=Cc2ccc3nccnc3c2)S1
active: [2] 4.21 µM | [3] 5.12 µM
inactive: [4] | [7]
